Compounds with a hit are over-represented: about 7% of the library has one in this group of screens.
proKLK7 act – activates the human kallikrein-7 zymogen; purified proKLK7, EDANS-DABCYL substrate fluorescence; 100% is mature enzyme control, 0% vehicle; P49862; activation, % at 7 µM; actives 0.9% (n = 370,000);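 active = activation above the mean of all tested compounds plus 3 SD, computed per campaign excluding outliers beyond control limits, cut at about 13% in these data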
Target sequence (P49862 whole entry, looked up): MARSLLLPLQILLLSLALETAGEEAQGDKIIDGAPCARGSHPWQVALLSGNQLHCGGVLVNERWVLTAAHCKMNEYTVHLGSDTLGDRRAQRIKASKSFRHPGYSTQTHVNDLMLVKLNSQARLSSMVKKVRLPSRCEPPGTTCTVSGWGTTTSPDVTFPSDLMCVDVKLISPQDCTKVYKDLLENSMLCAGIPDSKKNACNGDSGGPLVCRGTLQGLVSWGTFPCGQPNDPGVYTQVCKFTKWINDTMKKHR
AHR act – activates the human aryl hydrocarbon receptor. actives 2.5% (n = 320,000). AID 2796. activation, % at 5 µM. AHR-responsive luciferase reporter cells, luminescence. P35869; in the data active = activation above about 47%
ADAM17 inh – inhibits human ADAM17; P78536; recombinant ADAM17, EDANS/DABCYL FRET peptide cleavage; inhibition, % at 6.95 µM; actives 0.83% (n = 370,000);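 active = inhibition above the mean of compounds lying between control limits plus 3 SD, set per campaign, cut at about 8.5% in these data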
ADAM10 inh – ADAM10 inhibition, QFRET primary screen. recombinant ADAM10, EDANS/DABCYL FRET peptide cleavage, 3 h. AID 720582. inhibition, % at 7 µM. actives 0.62% (n = 370,000);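 active = inhibition above a per-campaign cutoff equal to the mean of compounds falling between control-based bounds plus 3 SD, cut at about 20% in these data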
rCAG binder – binds r(CAG) RNA repeats; actives 1.3% (n = 370,000); AID 651821; r(CAG) RNA repeat, TO-PRO-1 dye displacement fluorescence; inhibition, % at 3 µM;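 active = inhibition above the plate cutoff, the mean of all test compounds on that plate plus 3 SD, cut at about 35% in these data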;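 also: higher means more dye released from RNA so lower well fluorescence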
GRIN3A LBD mod – NR3A (human) ligand-binding domain modulation. NR3A LBD differential scanning fluorimetry, Tm shift; 0% = protein alone, 100% = glycine-bound protein. Tm shift relative to glycine control, % at 25 µM. actives 2.5% (n = 340,000);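 active = melting temperature shift of at least 10% of the positive control shift, at one fixed dose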
Hits are given with their value.

For NS(=O)(=O)c1ccc(OCCCN2CCC(C(O)(c3ccccc3)c3ccccc3)CC2)cc1 the results were proKLK7 act inactive, ADAM17 inh inactive, ADAM10 inh inactive and rCAG binder inactive.
`CC(C)CC(=O)N1CCN(c2ccc(NC(=O)c3ccco3)cc2)CC1` gave proKLK7 act inactive, AHR act inactive, ADAM17 inh inactive, ADAM10 inh inactive, rCAG binder inactive and GRIN3A LBD mod 12.6.
Cc1cc(C)c2c(N)c(C(=O)c3ccc(Cl)cc3)sc2n1 was read as proKLK7 act inactive, AHR act inactive, ADAM17 inh inactive, ADAM10 inh inactive, rCAG binder inactive and GRIN3A LBD mod inactive.
`CC(C)OC(=O)c1ccc(NC(=O)Cn2c(-c3nonc3N)nc3ccccc32)cc1` gave proKLK7 act inactive, AHR act inactive, ADAM17 inh inactive, ADAM10 inh inactive, rCAG binder inactive and GRIN3A LBD mod 19.2.
Screening CC(C)CNC(=O)OCc1cn(Cc2cc(F)cc(F)c2)nn1 returned proKLK7 act inactive, ADAM17 inh inactive, ADAM10 inh inactive and rCAG binder inactive.
`Fc1ccccc1CNC(=S)Nc1cccc(C(F)(F)F)c1` gave proKLK7 act inactive, AHR act inactive, ADAM17 inh inactive, ADAM10 inh inactive, rCAG binder inactive and GRIN3A LBD mod 14.
CN(c1ccc(NC(=O)Cc2cn(C)c3ccccc23)cc1)c1ccccn1 was read as proKLK7 act inactive, ADAM17 inh inactive, ADAM10 inh inactive and rCAG binder inactive.
`Cc1ccc(N=Nc2ccc(O)c3ncccc23)cc1C` gave proKLK7 act inactive, AHR act inactive, ADAM17 inh inactive, ADAM10 inh inactive, rCAG binder inactive and GRIN3A LBD mod inactive.
Cc1nc2cc(NCc3ccc(Cl)cc3)ccc2n1C was read as proKLK7 act inactive, AHR act inactive, ADAM17 inh inactive, ADAM10 inh inactive, rCAG binder inactive and GRIN3A LBD mod inactive.
`CCc1ccc([C@@H]2C[C@H]3[C@@H](CN2S(=O)(=O)c2ccc(C)cc2)C(=O)C[C@@H](c2ccc(Cl)cc2)N3S(=O)(=O)c2ccc(C)cc2)cc1` gave proKLK7 act inactive, ADAM17 inh inactive, ADAM10 inh inactive and rCAG binder inactive.
For O=[N+]([O-])c1ccc(NN=Cc2ccccc2O)nc1 the results were proKLK7 act inactive, ADAM17 inh inactive, ADAM10 inh inactive, rCAG binder inactive and GRIN3A LBD mod 26.
Screening CC(C)(C)CC(=O)Nc1nnc(-c2cccs2)s1 returned proKLK7 act inactive, AHR act 49.9, ADAM17 inh inactive, ADAM10 inh inactive, rCAG binder inactive and GRIN3A LBD mod inactive.
Screening Clc1ccccc1OCc1nc(-c2ccc(Br)o2)no1 returned proKLK7 act inactive, AHR act 61, ADAM17 inh inactive, ADAM10 inh inactive, rCAG binder inactive and GRIN3A LBD mod inactive.
`CCNC(=S)N1CCN(CCN2C(=O)c3cccc4cccc(c34)C2=O)CC1` gave proKLK7 act inactive, AHR act inactive, ADAM17 inh inactive, ADAM10 inh inactive, rCAG binder inactive and GRIN3A LBD mod inactive.
Screening COc1ccccc1NC(=O)Nc1ccc(F)c(F)c1 returned proKLK7 act inactive, AHR act inactive, ADAM17 inh inactive, ADAM10 inh inactive, rCAG binder inactive and GRIN3A LBD mod 23.
Cn1nc(-c2ccccc2F)c2cc(C(=O)N3CCN(C(=O)c4ccco4)CC3)sc21 was read as proKLK7 act inactive, AHR act 66, ADAM17 inh inactive, ADAM10 inh inactive, rCAG binder inactive and GRIN3A LBD mod inactive.
O=[N+]([O-])c1ccc(N2CCCC2)cc1NC(c1ccccc1)c1ccccc1 was read as proKLK7 act inactive, AHR act inactive, ADAM17 inh inactive, ADAM10 inh inactive, rCAG binder inactive and GRIN3A LBD mod 14.
For O=C(CSc1nccn1-c1ccc(Cl)cc1)Nc1ccc2c(c1)OCO2 the results were proKLK7 act inactive, AHR act 53, ADAM17 inh inactive, ADAM10 inh inactive, rCAG binder inactive and GRIN3A LBD mod inactive.
Screening Cc1ccc(-c2cc(N)n3nc(-c4ccc(C)cc4)cc3n2)cc1 returned proKLK7 act inactive, AHR act inactive, ADAM17 inh inactive, ADAM10 inh inactive, rCAG binder inactive and GRIN3A LBD mod 27.
For CN(C)Cc1c(C(=O)N/N=C/c2cccnc2)nnn1-c1nonc1N the results were proKLK7 act inactive, AHR act inactive, ADAM17 inh inactive, ADAM10 inh inactive, rCAG binder inactive and GRIN3A LBD mod inactive.
For COc1ccc(OC)c2sc(NNC(=O)COc3ccccc3)nc12 the results were proKLK7 act inactive, AHR act 79, ADAM17 inh inactive, ADAM10 inh inactive, rCAG binder inactive and GRIN3A LBD mod inactive.
Screening CC(=O)N1C(=O)C(=C2C=C(C)OC(C)=C2)c2ccccc21 returned proKLK7 act inactive, AHR act 55.0, ADAM17 inh inactive, ADAM10 inh inactive, rCAG binder inactive and GRIN3A LBD mod inactive.
For Nc1sc(-c2ccccc2)cc1C(=O)N/N=C/c1ccc(Cl)cc1 the results were proKLK7 act inactive, AHR act inactive, ADAM17 inh inactive, ADAM10 inh inactive, rCAG binder inactive and GRIN3A LBD mod 13.
For Cc1ccc(NC(=S)NNC(=S)Nc2cccc(C(F)(F)F)c2)cc1 the results were proKLK7 act inactive, AHR act inactive, ADAM17 inh inactive, ADAM10 inh inactive, rCAG binder inactive and GRIN3A LBD mod 34.
Screening COc1ccc(OC)c(Nc2nc(NCc3ccco3)nc(N)c2[N+](=O)[O-])c1 returned proKLK7 act inactive, AHR act 62, ADAM17 inh inactive, ADAM10 inh inactive, rCAG binder inactive and GRIN3A LBD mod inactive.
For COc1ccc(OC)c(S(=O)(=O)N2CCCCC2C(=O)N2CCN(c3ccccc3F)CC2)c1 (stereo not given) the results were proKLK7 act inactive, ADAM17 inh inactive, ADAM10 inh inactive and rCAG binder inactive.
Screening O=C1C=C(c2ccc(F)nc2)C[C@@H](c2ccc3c(c2)OCO3)C1 returned proKLK7 act inactive, AHR act 58, ADAM17 inh inactive, ADAM10 inh inactive, rCAG binder inactive and GRIN3A LBD mod inactive.
For CCOC(=O)c1cnc(SC)nc1Oc1cccc(NC(=O)c2ccc(C)cc2)c1 the results were proKLK7 act inactive, AHR act inactive, ADAM17 inh inactive, ADAM10 inh inactive, rCAG binder inactive and GRIN3A LBD mod 16.9.
Screening CCN1CCN(CC(=O)n2c3c(c4ccccc42)CC(C)CC3)CC1 (stereo not given) returned proKLK7 act inactive, AHR act inactive, ADAM17 inh inactive, ADAM10 inh inactive, rCAG binder inactive and GRIN3A LBD mod inactive.
For C#CCN1CC(N(C)CCOC(=O)CCCc2ccccc2)CS1(=O)=O (stereo not given) the results were proKLK7 act inactive, ADAM17 inh inactive, ADAM10 inh inactive and rCAG binder inactive.
Screening CN(C)c1ccc(N2C(=O)CSC2=S)cc1 returned proKLK7 act inactive, AHR act 52, ADAM17 inh inactive, ADAM10 inh inactive, rCAG binder inactive and GRIN3A LBD mod inactive.

Screens as filed in PubChem BioAssay.
